# Reference: ChEMBL document CHEMBL2218924, “A broad activity screen in support of a chemogenomic map for kinase signalling research and drug discovery” (Biochem J, 2013)
# Target: Serine/threonine-protein kinase PAK 6 (Homo sapiens) (UniProt Q9NQU5)
# Details: at 1 µM
# Chain of Serine/threonine-protein kinase PAK 6 (Homo sapiens) (Q9NQU5 whole entry, looked up): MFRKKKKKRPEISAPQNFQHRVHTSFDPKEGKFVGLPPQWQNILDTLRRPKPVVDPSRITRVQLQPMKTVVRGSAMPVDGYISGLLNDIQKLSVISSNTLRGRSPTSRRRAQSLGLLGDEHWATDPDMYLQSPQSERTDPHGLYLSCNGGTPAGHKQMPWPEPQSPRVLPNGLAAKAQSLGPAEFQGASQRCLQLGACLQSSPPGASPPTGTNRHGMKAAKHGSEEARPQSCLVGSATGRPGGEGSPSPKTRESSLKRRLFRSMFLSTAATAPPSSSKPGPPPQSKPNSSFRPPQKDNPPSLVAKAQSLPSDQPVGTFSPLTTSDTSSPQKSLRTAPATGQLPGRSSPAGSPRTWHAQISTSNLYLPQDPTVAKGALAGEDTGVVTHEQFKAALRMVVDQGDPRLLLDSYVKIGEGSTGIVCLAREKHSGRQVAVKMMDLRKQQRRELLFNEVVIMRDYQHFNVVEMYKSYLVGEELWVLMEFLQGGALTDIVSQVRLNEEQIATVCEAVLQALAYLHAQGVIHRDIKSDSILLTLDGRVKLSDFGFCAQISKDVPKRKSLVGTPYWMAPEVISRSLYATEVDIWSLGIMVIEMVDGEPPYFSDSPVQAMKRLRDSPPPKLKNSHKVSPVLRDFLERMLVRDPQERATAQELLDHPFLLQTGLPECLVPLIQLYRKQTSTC
row,Structure (SMILES),residual activity [%]
1,Cn1sc(=O)n(Cc2ccccc2)c1=O,96
2,O=C1Cc2c([nH]c3ccc([N+](=O)[O-])cc23)-c2ccccc2N1,61
3,O=C(CCCc1ccc(-c2ccccc2F)cc1)Nc1ccc(O)cc1,96
4,Cn1c2ccccc2c2c3c(c4c5ccccc5n(CCC#N)c4c21)CNC3=O,4

# Target: Serine/threonine-protein kinase PAK 6 (Homo sapiens) (UniProt Q9NQU5)
# Details: at 10 µM
row,Structure (SMILES),residual activity [%]
1,O=C1C(Cl)=C(N2C(=O)CCC2=O)C(=O)c2ccccc21,93
2,O=C(O)/C=C/c1cc(Br)c(Br)c(Br)c1Br,76
3,Nc1n[nH]c2nc3ccccc3nc12,84
4,O=C(c1cc2cc(O)ccc2[nH]1)c1cc2cc(O)ccc2[nH]1,52
5,Oc1cccc(-c2nc(N3CCOCC3)c3oc4ncccc4c3n2)c1,78
6,O=C(NC(NC(=S)Nc1ccc(F)c([N+](=O)[O-])c1)C(Cl)(Cl)Cl)C(c1ccccc1)c1ccccc1 (configuration not stated),61
7,CCCCc1c(-c2ccc(OC)cc2)[nH]c2nccnc12,60
8,CCCC(=O)Oc1ccc2[nH]c(C(=O)c3cc4ccccc4[nH]3)cc2c1,75
9,NC(=O)Nc1sc(-c2ccc(F)cc2)cc1C(N)=O,40
10,COc1cc2nccc(Oc3ccc(NC(=S)NC(=O)c4ccccc4C)cc3)c2cc1OC,64
11,NCCNc1ncc(C(N)=O)c(Nc2cccc(C(F)(F)F)c2)n1,18
12,CC(C)(C)n1nc(Cc2cccc3ccccc23)c2c(N)ncnc21,79
13,COc1ccc(Cl)cc1NC(=O)Nc1cc(C)nc2ccccc12,88
14,O=c1cc(N2CCNCC2)oc2c(-c3ccccc3)cccc12,82
15,Nc1ncnc2c1c(-c1ccc(Oc3ccccc3)cc1)cn2C1CCCC1,63
16,O=C1NC(=O)c2c1c1c3ccccc3[nH]c1n1cncc21,73
17,O=c1cc(N2CCOCC2)oc2c1ccc1ccccc12,94
18,CN(C)S(=O)(=O)c1ccc2c(c1)/C(=C/c1cc3c([nH]1)CCCC3)C(=O)N2,50
19,CCOC(=O)c1c(C)[nH]c(/C=C2\C(=O)Nc3ccccc32)c1C,99
20,O=C1NC(=O)C(c2c[nH]c3ccccc23)=C1c1c[nH]c2ccccc12,77
21,CCN(CC)CCNC(=O)c1c(C)[nH]c(/C=C2\C(=O)Nc3ccc(Cl)cc32)c1C,28
22,CC(C)c1nn(-c2c(Cl)cccc2Cl)c2nc(Cc3ccc(OCCO)cc3)[nH]c(=O)c12,51
23,Cn1sc(=O)n(Cc2ccccc2)c1=O,94
24,O=C1Cc2c([nH]c3ccc([N+](=O)[O-])cc23)-c2ccccc2N1,41
25,O=C(CCCc1ccc(-c2ccccc2F)cc1)Nc1ccc(O)cc1,103
26,Cn1c2ccccc2c2c3c(c4c5ccccc5n(CCC#N)c4c21)CNC3=O,2

# Target: PAS domain-containing serine/threonine-protein kinase (Homo sapiens) (UniProt Q96RG2)
# Details: at 10 µM
# Chain of PAS domain-containing serine/threonine-protein kinase (Homo sapiens) (Q96RG2 whole entry, the tested form may be a part): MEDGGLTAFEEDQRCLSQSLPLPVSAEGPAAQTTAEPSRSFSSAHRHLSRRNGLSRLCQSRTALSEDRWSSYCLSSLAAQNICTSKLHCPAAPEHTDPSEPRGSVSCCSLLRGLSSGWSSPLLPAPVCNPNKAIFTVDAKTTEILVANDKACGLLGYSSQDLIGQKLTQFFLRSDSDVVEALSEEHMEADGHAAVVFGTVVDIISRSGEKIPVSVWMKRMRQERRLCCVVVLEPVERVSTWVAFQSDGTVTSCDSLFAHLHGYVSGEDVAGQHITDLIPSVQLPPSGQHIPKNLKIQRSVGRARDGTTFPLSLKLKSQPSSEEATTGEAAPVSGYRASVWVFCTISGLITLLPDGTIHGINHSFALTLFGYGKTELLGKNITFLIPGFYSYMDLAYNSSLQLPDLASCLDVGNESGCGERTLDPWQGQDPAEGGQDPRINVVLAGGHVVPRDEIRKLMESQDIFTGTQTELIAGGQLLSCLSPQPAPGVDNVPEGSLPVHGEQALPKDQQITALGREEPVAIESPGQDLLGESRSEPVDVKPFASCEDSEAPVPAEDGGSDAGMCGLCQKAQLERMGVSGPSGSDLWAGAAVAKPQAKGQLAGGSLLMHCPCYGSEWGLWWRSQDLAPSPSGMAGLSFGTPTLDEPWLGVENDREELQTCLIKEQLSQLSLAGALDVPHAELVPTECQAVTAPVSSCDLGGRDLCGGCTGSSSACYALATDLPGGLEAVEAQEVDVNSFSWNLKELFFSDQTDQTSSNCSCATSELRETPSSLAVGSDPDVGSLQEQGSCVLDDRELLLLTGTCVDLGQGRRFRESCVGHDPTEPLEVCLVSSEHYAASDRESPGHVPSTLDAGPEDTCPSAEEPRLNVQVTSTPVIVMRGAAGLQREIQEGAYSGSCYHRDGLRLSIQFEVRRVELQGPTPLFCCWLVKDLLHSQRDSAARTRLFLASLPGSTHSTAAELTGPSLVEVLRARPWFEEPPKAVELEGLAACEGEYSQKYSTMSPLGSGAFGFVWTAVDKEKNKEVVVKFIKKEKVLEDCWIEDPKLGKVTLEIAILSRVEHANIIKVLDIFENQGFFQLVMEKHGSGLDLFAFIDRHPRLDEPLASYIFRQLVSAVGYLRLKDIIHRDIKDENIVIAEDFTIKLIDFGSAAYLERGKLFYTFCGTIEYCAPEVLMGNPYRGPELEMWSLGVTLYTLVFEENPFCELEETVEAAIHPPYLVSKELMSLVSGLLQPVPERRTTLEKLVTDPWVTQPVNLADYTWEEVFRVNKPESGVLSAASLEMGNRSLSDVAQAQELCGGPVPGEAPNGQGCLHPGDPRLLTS
row,Structure (SMILES),residual activity [%]
1,O=C1C(Cl)=C(N2C(=O)CCC2=O)C(=O)c2ccccc21,122
2,O=C(O)/C=C/c1cc(Br)c(Br)c(Br)c1Br,6
3,COc1ccc(-c2cnc3c(-c4ccsc4)cnn3c2)cc1,94
4,O=C(NC(NC(=S)Nc1ccc(F)c([N+](=O)[O-])c1)C(Cl)(Cl)Cl)C(c1ccccc1)c1ccccc1 (configuration not stated),75
5,CCCC(=O)Oc1ccc2[nH]c(C(=O)c3cc4ccccc4[nH]3)cc2c1,84
6,NC(=O)Nc1sc(-c2ccc(F)cc2)cc1C(N)=O,96
7,NCCNc1ncc(C(N)=O)c(Nc2cccc(C(F)(F)F)c2)n1,40
8,O=C1Nc2ccc(Cl)cc2/C1=C/c1cc(Cl)c(O)c(Cl)c1,29
9,CC(C)(C)n1nc(Cc2cccc3ccccc23)c2c(N)ncnc21,71
10,COc1ccc(Cl)cc1NC(=O)Nc1cc(C)nc2ccccc12,43
11,O=c1cc(N2CCNCC2)oc2c(-c3ccccc3)cccc12,51
12,Nc1ncnc2c1c(-c1ccc(Oc3ccccc3)cc1)cn2C1CCCC1,43
13,O=C1NC(=O)c2c1c1c3ccccc3[nH]c1n1cncc21,26
14,O=c1cc(N2CCOCC2)oc2c1ccc1ccccc12,88
15,CCOC(=O)c1c(C)[nH]c(/C=C2\C(=O)Nc3ccccc32)c1C,93
16,O=C1NC(=O)C(c2c[nH]c3ccccc23)=C1c1c[nH]c2ccccc12,39
17,CCN(CC)CCNC(=O)c1c(C)[nH]c(/C=C2\C(=O)Nc3ccc(Cl)cc32)c1C,49
18,c1ccc(-c2cnc(Nc3ccc(OCCN4CCCC4)cc3)s2)cc1,62
19,Cn1sc(=O)n(Cc2ccccc2)c1=O,138
20,O=C(CCCc1ccc(-c2ccccc2F)cc1)Nc1ccc(O)cc1,108
21,Cn1c2ccccc2c2c3c(c4c5ccccc5n(CCC#N)c4c21)CNC3=O,49

# Target: Activated CDC42 kinase 1 (Homo sapiens) (UniProt Q07912)
# Details: at 1 µM
# Chain of Activated CDC42 kinase 1 (Homo sapiens) (Q07912 whole entry, looked up): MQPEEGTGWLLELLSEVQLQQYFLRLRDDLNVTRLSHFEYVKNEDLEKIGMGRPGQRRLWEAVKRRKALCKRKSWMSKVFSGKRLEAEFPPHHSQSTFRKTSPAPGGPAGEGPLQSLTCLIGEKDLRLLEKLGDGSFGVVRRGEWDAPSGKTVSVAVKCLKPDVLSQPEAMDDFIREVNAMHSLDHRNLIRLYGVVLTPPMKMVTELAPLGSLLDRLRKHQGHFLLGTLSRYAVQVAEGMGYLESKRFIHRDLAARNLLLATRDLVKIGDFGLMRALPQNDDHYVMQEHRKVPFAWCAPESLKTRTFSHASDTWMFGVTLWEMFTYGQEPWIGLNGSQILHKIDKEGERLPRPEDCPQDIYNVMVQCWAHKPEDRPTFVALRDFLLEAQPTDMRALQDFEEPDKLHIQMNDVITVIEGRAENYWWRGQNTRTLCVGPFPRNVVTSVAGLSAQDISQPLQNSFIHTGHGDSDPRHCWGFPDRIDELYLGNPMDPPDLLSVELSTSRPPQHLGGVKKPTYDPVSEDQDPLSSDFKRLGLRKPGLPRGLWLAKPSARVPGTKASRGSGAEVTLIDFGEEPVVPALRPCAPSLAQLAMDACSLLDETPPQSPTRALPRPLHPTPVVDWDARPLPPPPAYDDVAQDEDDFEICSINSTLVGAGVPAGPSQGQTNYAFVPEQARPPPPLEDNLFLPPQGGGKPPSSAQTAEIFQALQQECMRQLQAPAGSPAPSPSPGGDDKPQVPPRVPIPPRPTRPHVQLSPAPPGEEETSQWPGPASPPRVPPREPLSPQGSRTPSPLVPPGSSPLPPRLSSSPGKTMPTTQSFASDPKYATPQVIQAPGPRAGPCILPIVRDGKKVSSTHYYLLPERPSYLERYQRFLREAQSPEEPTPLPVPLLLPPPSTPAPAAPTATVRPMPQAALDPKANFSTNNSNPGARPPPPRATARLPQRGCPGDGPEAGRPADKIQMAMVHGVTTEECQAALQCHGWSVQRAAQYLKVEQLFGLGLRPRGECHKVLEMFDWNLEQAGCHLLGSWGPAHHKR
row,Structure (SMILES),residual activity [%]
1,O=C1C(Cl)=C(N2C(=O)CCC2=O)C(=O)c2ccccc21,78
2,O=C(O)/C=C/c1cc(Br)c(Br)c(Br)c1Br,79
3,COc1ccc(-c2cnc3c(-c4ccsc4)cnn3c2)cc1,71
4,Nc1n[nH]c2nc3ccccc3nc12,68
5,O=C(c1cc2cc(O)ccc2[nH]1)c1cc2cc(O)ccc2[nH]1,64
6,Oc1cccc(-c2nc(N3CCOCC3)c3oc4ncccc4c3n2)c1,78
7,O=C(NC(NC(=S)Nc1ccc(F)c([N+](=O)[O-])c1)C(Cl)(Cl)Cl)C(c1ccccc1)c1ccccc1 (configuration not stated),100
8,CCCCc1c(-c2ccc(OC)cc2)[nH]c2nccnc12,24
9,CCCC(=O)Oc1ccc2[nH]c(C(=O)c3cc4ccccc4[nH]3)cc2c1,72
10,NC(=O)Nc1sc(-c2ccc(F)cc2)cc1C(N)=O,10
11,COc1cc2nccc(Oc3ccc(NC(=S)NC(=O)c4ccccc4C)cc3)c2cc1OC,24
12,O=C1Cc2c([nH]c3ccc(Br)cc23)-c2ccccc2N1,24
13,NCCNc1ncc(C(N)=O)c(Nc2cccc(C(F)(F)F)c2)n1,70
14,O=C1Nc2ccc(Cl)cc2/C1=C/c1cc(Cl)c(O)c(Cl)c1,48
15,CC(C)N(CCC(=O)c1ccc2ccccc2c1)Cc1ccccc1,68
16,CC(C)(C)n1nc(Cc2cccc3ccccc23)c2c(N)ncnc21,6

row,Structure (SMILES),residual activity [%]
1,COc1ccc(Cl)cc1NC(=O)Nc1cc(C)nc2ccccc12,90
2,O=c1cc(N2CCNCC2)oc2c(-c3ccccc3)cccc12,88
3,Nc1ncnc2c1c(-c1ccc(Oc3ccccc3)cc1)cn2C1CCCC1,4
4,O=C1NC(=O)c2c1c1c3ccccc3[nH]c1n1cncc21,38
5,O=c1cc(N2CCOCC2)oc2c1ccc1ccccc12,90
6,CN(C)S(=O)(=O)c1ccc2c(c1)/C(=C/c1cc3c([nH]1)CCCC3)C(=O)N2,13
7,CCOC(=O)c1c(C)[nH]c(/C=C2\C(=O)Nc3ccccc32)c1C,73
8,O=C1NC(=O)C(c2c[nH]c3ccccc23)=C1c1c[nH]c2ccccc12,73
9,CCN(CC)CCNC(=O)c1c(C)[nH]c(/C=C2\C(=O)Nc3ccc(Cl)cc32)c1C,25
10,CC(C)c1nn(-c2c(Cl)cccc2Cl)c2nc(Cc3ccc(OCCO)cc3)[nH]c(=O)c12,63
11,c1ccc(-c2cnc(Nc3ccc(OCCN4CCCC4)cc3)s2)cc1,68
12,Cn1sc(=O)n(Cc2ccccc2)c1=O,77
13,O=C1Cc2c([nH]c3ccc([N+](=O)[O-])cc23)-c2ccccc2N1,44
14,O=C(CCCc1ccc(-c2ccccc2F)cc1)Nc1ccc(O)cc1,89
15,Cn1c2ccccc2c2c3c(c4c5ccccc5n(CCC#N)c4c21)CNC3=O,3
